POLK inh = DNA polymerase kappa (human) inhibition | Q9UBT6 | purified Pol kappa, fluorescent DNA synthesis assay, 10 min | Potency, µM (series often up to 107 µM), for inactives: at the top dose activity, negative = inhibition, usual class: inhibitors | 400,000 tested, 0.53% active | AID 588579; also: potency is read from the fitted curve at half-maximal effect; % is scaled to controls: 0 for no effect and ±100 for the full control effect
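Kinetic fluorescence readout at 0 and 10 min followed reaction start with substrate at 50 nM final. Beforehand, enzyme (10 nM Pol kappa) stood 15 min with compound at room temperature; buffer-only wells were negative controls.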
Pol eta inh = DNA polymerase eta (human) inhibition; recombinant Pol eta, fluorescent DNA replication assay; Potency, µM (top dose mostly 114 µM), for the others: at the top dose activity change, negative = inhibition, hits mostly inhibitors; 390,000 tested, 1.2% active; also: potency is read from the fitted curve at half-maximal effect; % is scaled to controls: 0 for no effect and ±100 for the full control effect
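Pol eta (10 nM) was preincubated with compounds for 15 min at room temperature, after which fluorescent replication substrate (50 nM final) was added to start the reaction. Fluorescence was read kinetically at 0 and 10 min.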
WRN inhibitor = WRN helicase (human) inhibition | WRN helicase unwinding, fluorescent forked duplex, kinetic | Q14191 | 360,000 tested, 0.46% active | Potency, µM (top dose mostly 114 µM), for inactives: top-dose activity change, negative = inhibition, hits mostly inhibitors | AID 651768; also: potency is read from the fitted curve at half-maximal effect; % is scaled to controls: 0 for no effect and ±100 for the full control effect; nearly all actives have a fitted effect of over 55% in size
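Fluorescence dequenching readout, ex 525 nm/em 598 nm, kinetic mode: forked duplex DNA (100 nM final) with adjacent fluorophore and quencher unwound by WRN (20 nM final) with 2 mM ATP. Compound preincubation 15 min, room temperature.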
POLB inh = inhibitors of human DNA polymerase beta. 340,000 tested, 1.3% active. AID 485314. Pol beta primer extension/strand displacement, fluorescence kinetic. Potency, µM (series often up to 114 µM), for the others: at the highest dose activity change, negative = inhibition, hits mostly inhibitors. P06746; also: potency is read from the fitted curve at half-maximal effect; % is scaled to controls: 0 for no effect and ±100 for the full control effect
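Human Pol beta at 10 nM; strand-displacement substrate 50 nM final. Compound exposure 15 min at room temperature before start, reaction 10 min at room temperature.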
Pol iota inh = inhibitors of human DNA polymerase iota | 390,000 tested, 1% active | Pol iota fluorescent replication assay, 10 min | Potency, µM (doses to about 115 µM), without a hit: at the top dose activity, negative = inhibition, actives largely listed as inhibitors | Q9UNA4; also: potency is read from the fitted curve at half-maximal effect
Target sequence (Q9UNA4 whole entry, looked up): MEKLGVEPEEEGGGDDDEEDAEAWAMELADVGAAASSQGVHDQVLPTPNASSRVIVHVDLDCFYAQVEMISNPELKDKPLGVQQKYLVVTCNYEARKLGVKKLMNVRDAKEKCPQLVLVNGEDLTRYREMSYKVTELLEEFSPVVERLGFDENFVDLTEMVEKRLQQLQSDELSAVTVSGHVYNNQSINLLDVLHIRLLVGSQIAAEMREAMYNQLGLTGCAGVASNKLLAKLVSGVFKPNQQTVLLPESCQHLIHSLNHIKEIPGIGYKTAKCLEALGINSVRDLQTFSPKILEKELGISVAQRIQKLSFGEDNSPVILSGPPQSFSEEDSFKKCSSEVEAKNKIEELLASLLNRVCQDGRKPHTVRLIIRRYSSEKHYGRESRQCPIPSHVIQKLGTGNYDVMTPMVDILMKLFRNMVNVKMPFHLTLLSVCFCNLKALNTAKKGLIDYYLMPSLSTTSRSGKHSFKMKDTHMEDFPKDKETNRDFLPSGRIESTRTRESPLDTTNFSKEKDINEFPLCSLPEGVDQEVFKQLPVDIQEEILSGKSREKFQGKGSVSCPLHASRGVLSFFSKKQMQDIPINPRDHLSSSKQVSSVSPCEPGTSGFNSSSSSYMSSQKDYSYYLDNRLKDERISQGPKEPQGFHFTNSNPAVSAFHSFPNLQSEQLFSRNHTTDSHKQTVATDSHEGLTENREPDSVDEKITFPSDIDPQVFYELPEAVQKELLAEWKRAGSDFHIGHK
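Fluorescent replication assay read twice, at 0 min and 10 min after adding 50 nM (final) substrate. Enzyme (10 nM) and compounds were first incubated 15 min at room temperature; enzyme-free buffer wells were negative controls.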
PI5P4Ka inh = PI5P4K alpha (human) kinase inhibition; P48426; PI5P4Kalpha enzyme, ADP-Glo luminescence, 60 min; hits give low values; max response, %; 330,000 tested, 1.2% active; AID 652105; active = max response of -50% or lower; inconclusive = between -30% and -50%; inactive = -30% or higher; also: value at the top dose of about 77 µM; % is scaled to controls: 0 for no effect and ±100 for the full control effect
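Quantitative HTS of the MLSMR library against PI5P4Kalpha with substrate. ATP added last at 5 microM final; room temperature, 60 minutes. Remaining ATP depleted, ADP converted and read as luminescence.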
Starred values were filed as active, the others as inactive; ? = inconclusive; nt = no result given; ! = not confirmed by another sample; [ ] = dose if it differs, or a comment. Sampled rows, rich in hits. Any-hit rate of the full collection: about 2.8%. Unless noted, calls follow the shape of the dose curve; as a rule, active = well fitted curve in the direction sought with a large enough effect; inconclusive = small, poorly fitted or top-dose-only effect, or another doubt; inactive = no such curve, though single readings can be large; an effect the other way counts as inactive or inconclusive.

SMILES	POLK inh	Pol eta inh	WRN inhibitor	POLB inh	Pol iota inh	PI5P4Ka inh
CC1(C)CC(=O)C(C2C3=C(CC(C)(C)CC3=O)Oc3c(Br)cc(Br)cc32)=C(O)C1 (stereo unspecified)	-1.8%	-14.7%	-7.1%	14.8%	28.5%	-0.4
Cn1nc([N+](=O)[O-])nc1S(C)(=O)=O	?	-3.7%	-4.0%	89.1µM*	?	-11.0
COc1ccccc1OCC(=O)Nc1nnc(-c2ccco2)s1	-7.0%	?	-25.3%	35.5µM*	?	-21.5
COc1cc(OC)c(/C=C/c2cc3c4ccccc4ccc3[n+](C)c2)c(OC)c1	-0.4%	nt	nt	nt	1.6%	nt
NC(N)=N/N=C/c1ccc(OCc2ccccc2)c(OCc2ccccc2)c1	-14.7%	-21.8%	-2.4%	79.4µM*	36.6%	-3.6
CCCN(CC(=O)Nc1ccccc1OC)C(=O)c1nc2nc(C)ccn2n1	1.2%	-6.6%	-30.4%	nt	19.3%	-5.4
C=CCN=c1scc(C)n1/N=C/c1ccc(O)c(O)c1	?	-6.2%	2.4%	2.51µM*	?	-3.2
CC(=O)Nc1ccc(OC(C)=O)cc1	-9.4%[19.4 µM]	nt	nt	nt	nt	nt
CCCCNS(=O)(=O)c1ccc2nc(SCC(=O)c3ccc(C#N)cc3)[nH]c2c1	1.4%	?	?	39.8µM*	-2.1%	-9.8
O=C(c1ccc2c(=O)n(Cc3ccco3)c(=S)[nH]c2c1)N1CCN(Cc2ccc3c(c2)OCO3)CC1	?	nt	nt	nt	89.1µM*	nt
Cc1ccc(-c2cc(C(=O)Nc3ccc(S(=O)(=O)Nc4nccs4)cc3)c3ccccc3n2)c(C)c1	-21.4%	35.5µM*	-34.8%	0.0%[57.1 µM]	?	?
Cc1cc(C)c2c(NC(=O)c3ccccc3)c(C(=O)Nc3ccc(F)cc3)sc2n1	-8.6%[60.1 µM]	4.9%	nt	5.9%	0.7%	nt
Cc1ccc(SCc2cc(=O)n3ccsc3n2)c(C)c1	nt	nt	nt	28.2µM*	nt	nt
CC(=O)c1sc2nc(C)cc(C)c2c1N	-9.3%	-12.9%	-18.5%	-0.1%	0.4%	nt
CCCCCCn1c(=O)[nH]c2nc3cc(N)ccc3nc2c1=O	-15.8%	-22.5%	-31.8%[57.1 µM]	10µM*	27.3%	?
Cc1ccc(NC(=O)CSc2nc(-c3ccco3)nc3cc(=O)[nH]n23)cc1	-25.8%	-8.3%	nt	50.1µM*	?	nt
O=C(c1cc(Br)c(Br)s1)N1CCOCC1	-3.1%	-12.0%	0.1%	nt	29.1%	3.7
Cc1ccc(NC(=O)CSCC(=O)NC2=NCCS2)cc1	-8.4%	-11.9%	-4.6%	nt	-13.0%	0.6
O=c1cc(-c2ccc(O)cc2)oc2c(-c3c(O)cc(O)c4c(=O)cc(-c5ccc(O)cc5)oc34)c(O)cc(O)c12	?	25.1µM*	-10.9%	nt	?	?
CCOC(=O)C1(COCc2ccccc2)CCCCC1=O (stereo unspecified)	nt	-3.7%	-0.9%	nt	nt	0.5
O=C1c2ccccc2C(=O)C1c1ccccn1	4.1%	?	-1.4%	-1.4%	23.7%	5.7
CC(=O)c1ccc(S(=O)(=O)N2CCNC(=O)C2)cc1	-24.9%	22.4µM*	2.0%[11.6 µM]	nt	?	?
O=C1c2c(O)cccc2Cc2cccc(O)c21	22.4µM*!	-20.6%	-5.9%	nt	7.6%	-2.5
O=C(O)c1ccccc1C(=O)Nc1cccc([N+](=O)[O-])c1	-7.9%	-6.5%	-1.4%	2.3%	-15.4%	0.3
CCOC(=O)C1=C(O)c2ccccc2C(=O)/C1=C\c1ccc(C)cc1	-2.1%	?	44.7µM*	-9.7%	?	-55.7*
SMILES	POLK inh	Pol eta inh	WRN inhibitor	POLB inh	Pol iota inh	PI5P4Ka inh
CCCn1c(/C=C/c2ccccc2)nc2ccccc21	-19.4%[60.1 µM]	-15.0%	-1.3%	-9.3%	23.5%	nt
NC(=O)c1ccsc1NC(=O)COC(=O)COc1ccccc1F	-5.1%	?	-10.5%[57.1 µM]	-10.2%[57.1 µM]	-9.3%	-26.1
Cc1ccc(C2C(C#N)=C(N)Oc3n[nH]c(-c4cccs4)c32)cc1 (stereo unspecified)	-6.6%	-18.0%	-11.5%	-0.1%	32.8%	?
COc1ccc(C2C(C#N)=C(N)SC(N)=C2C#N)cc1OC	-23.1%	-11.8%	-29.8%	-3.5%	25.2%	-60.2*
Nc1nc(N)c(N=Nc2ccc(SCC(=O)O)cc2)c(=O)[nH]1	-16.6%	-7.8%	-7.6%	0.5%	?	-64.1*
COc1ccc(C2C(C(=O)N3CCN(c4ccccc4)CC3)c3ccccc3C(=O)N2C)cc1 (stereo unspecified)	-13.5%	11.5%	-6.0%	0.5%	10.1%	0.1
O=C(O)c1ccc(/C=C2\SC(=S)N(NC(=O)c3ccccc3[N+](=O)[O-])C2=O)cc1	?	3.9%	-7.6%[11.6 µM]	-0.8%	?	?
N#C/C(=C/c1ccc(C(=O)O)cc1)C(=O)NCc1ccccc1	-2.8%	-5.5%	-34.1%[11.6 µM]	0.6%	?	nt
Cc1ccccc1-c1ccc2ncnc(NCc3cccs3)c2c1	22.4µM*	nt	nt	nt	nt	nt
Cc1ccc(Cl)cc1NC(=O)Cn1c(=O)n(CCC(=O)NCc2ccc3c(c2)OCO3)c(=O)c2sccc21	-11.9%	-25.1%	nt	14.1µM*	-14.2%	nt
Cn1c(=O)c2c(nc(SCC(=O)NCc3ccc4c(c3)OCO4)n2Cc2ccc(Cl)cc2)n(C)c1=O	-43.5%	89.1µM*	-11.5%	-17.4%	?	nt
O=c1[nH]c2ccc(Br)cc2o1	-8.7%	-10.8%	0.6%	nt	52.3%	-0.1
COc1cc(/C=C2\SC(=S)N(Nc3ccccc3)C2=O)ccc1O	-31.3%	?	15.8µM*	11.2µM*	50.1µM*	?
Cc1cc(C)c(C(=O)Nc2ccccc2)c(SCC(=O)Nc2ccc(Br)cc2C)n1	-16.2%	10.0%	nt	4.8%	17.8%	nt
CCOc1cc(/C=C\c2[nH]c(=O)[nH]c(=O)c2[N+](=O)[O-])ccc1OC(C)CC (stereo unspecified)	-3.4%	?	-8.1%	-4.2%	?	nt
Nc1[nH]c(C(=O)c2ccccc2)c(-c2ccc(Cl)cc2)c1C(=O)NCc1ccccc1	nt	nt	5.2%	nt	nt	-8.4
O=C1CCCC(O)=C1N=Nc1ccc2c(c1)OCO2	-26.5%	-10.1%	-23.3%[57.1 µM]	26.1%	16.6%	-14.8
N#Cc1c(-c2cccnc2)c2c([nH]c1=O)-c1ccccc1OC2	-2.1%	-11.4%	-3.8%	1.7%	13.5%	-58.9*
Cc1cc2cc3c(=O)[nH]c(=O)cc-3n(CC(O)C(O)C(O)CO)c2cc1C (stereo unspecified)	nt	?	56.2µM*	nt	nt	-7.1
